# The panel holds about 79,000 compounds, 15% with a hit somewhere; the sample as a whole holds those more often. A number with no mark means an inactive call. Calls of active or inactive are those of the source. No stated cut-off is given here; in the data, active means growth inhibition above about 70%; inactive means the rest.
# Tests used:
# [1] = NCI Yeast Anticancer Drug Screen. Data for the rad52 strain (AID 147);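 further: 0% = growth of vehicle-treated control cultures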; conditions: S. cerevisiae rad52 mutant growth inhibition, stronger effect = higher value
# Procedure, shortened: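 The repair-mutant yeast strain was incubated with compounds, then growth was read and inhibition derived relative to vehicle.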
# [2] = NCI Yeast Anticancer Drug Screen. Data for the wt1 strain (AID 149);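 further: 0% = growth of vehicle-treated wt1 cultures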; conditions: S. cerevisiae wt1 strain (SPY 50644) growth inhibition, stronger effect = higher value
# Procedure, shortened: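 Each compound is tested on wt1 yeast and the loss of growth versus vehicle gives the inhibition value.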
# [3] = NCI Yeast Anticancer Drug Screen. Data for the rad50EPP+ strain (AID 151);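 further: 0% = growth of vehicle-treated control cultures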; conditions: S. cerevisiae rad50 mutant strain, stronger effect = higher value
# Procedure, shortened: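 Vehicle-normalised growth inhibition; rad50EPP+ yeast strain, altered in DNA damage repair, compound-treated.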
# [4] = NCI Yeast Anticancer Drug Screen. Data for the mgt1 strain (AID 153); conditions: S. cerevisiae mgt1 mutant growth inhibition, stronger effect = higher value
# Procedure, shortened: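 Vehicle-normalized growth inhibition is determined in mgt1 yeast, a strain selected for a defined alteration in DNA repair or cell cycle control.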
# [5] = NCI Yeast Anticancer Drug Screen. Data for the rad50 strain (AID 155);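 further: 0% = growth of vehicle-only cultures of the same strain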; conditions: S. cerevisiae rad50 strain growth inhibition, stronger effect = higher value
# Procedure, shortened: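 Vehicle-treated cultures provide the reference for the growth inhibition reported for compound-exposed, repair-deficient yeast.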
# [6] = NCI Yeast Anticancer Drug Screen. Data for the mec2-1 strain (AID 157); conditions: S. cerevisiae mec2-1 strain, stronger effect = higher value
# Procedure, shortened: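 Mutant yeast (mec2-1) grown with compound; growth inhibition relative to vehicle control reported.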
# [7] = NCI Yeast Anticancer Drug Screen. Data for the rad14 strain (AID 159);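 further: 0% = growth of vehicle-treated control cultures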; conditions: S. cerevisiae rad14 strain growth inhibition, stronger effect = higher value
# Procedure, shortened: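 Inhibition of growth is reported for a repair-deficient yeast mutant following compound treatment, calculated relative to cultures that received vehicle.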
# [8] = NCI Yeast Anticancer Drug Screen. Data for the sgs1 mgt1 strain (AID 161);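 further: 0% = growth of cultures given vehicle only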; conditions: S. cerevisiae sgs1 mgt1 strain, stronger effect = higher value
# Procedure, shortened: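 Growth of a repair-deficient yeast mutant was monitored after compound treatment and expressed as inhibition relative to vehicle-treated cultures.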
# [9] = NCI Yeast Anticancer Drug Screen. Data for the CLN2oe strain (AID 163);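 further: 0% = growth of vehicle-only control cultures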; conditions: S. cerevisiae CLN2oe strain, stronger effect = higher value
# Procedure, shortened: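 Compounds are applied to yeast harbouring a defined cell-cycle control change; reduced growth compared with vehicle-treated controls gives the value.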
# [10] = NCI Yeast Anticancer Drug Screen. Data for the cln2 rad14 strain (AID 165);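 further: 0% = growth equal to vehicle treated cultures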; conditions: S. cerevisiae cln2 rad14 strain, stronger effect = higher value
# Procedure, shortened: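 Readout is yeast growth inhibition versus vehicle-treated controls, using a strain with cln2 and rad14 alterations exposed to compound.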
# [11] = NCI Yeast Anticancer Drug Screen. Data for the bub3 strain (AID 167); conditions: S. cerevisiae bub3 mutant strain, stronger effect = higher value
# Procedure, shortened: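 Mutant yeast screening strain plus compound; vehicle-treated cultures serve as the 0% inhibition reference.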
# [12] = NCI Yeast Anticancer Drug Screen. Data for the wt2 strain (AID 169); conditions: S. cerevisiae wt2 strain growth inhibition, stronger effect = higher value
# Procedure, shortened: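 Against vehicle-treated controls, the growth of yeast exposed to each compound was compared, and the inhibition was recorded.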
# [13] = NCI Yeast Anticancer Drug Screen. Data for the mlh1 strain (AID 171);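 further: 0% = growth of vehicle-treated control cultures of the same strain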; conditions: S. cerevisiae mlh1 strain growth inhibition, stronger effect = higher value
# Procedure, shortened: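 Measured: yeast growth. Reference: vehicle-treated controls. Organism: strain with a defined alteration affecting DNA damage repair or cell cycle control, treated with compound.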
# [14] = NCI Yeast Anticancer Drug Screen. Data for the sgs1 strain (AID 173);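 further: 0% = growth of vehicle-only control cultures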; conditions: S. cerevisiae sgs1 mutant, stronger effect = higher value
# Procedure, shortened: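 Each compound was added to cultures of the altered yeast strain. Growth was recorded, and inhibition was derived by comparison with vehicle controls.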
# [15] = NCI Yeast Anticancer Drug Screen. Data for the mlh1 rad18 strain (AID 175); conditions: S. cerevisiae mlh1 rad18 strain growth inhibition, stronger effect = higher value
# Procedure, shortened: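 Genetically defined yeast (DNA repair-deficient) exposed to compounds; growth inhibition determined relative to vehicle.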
# [16] = NCI Yeast Anticancer Drug Screen. Data for the rad18 strain (AID 177); conditions: S. cerevisiae rad18 mutant growth inhibition, stronger effect = higher value
# Procedure, shortened: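 Vehicle-treated cultures served as the baseline for scoring compound-induced growth inhibition in DNA-repair-mutant yeast.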
# [17] = at 5.0 µM (retest, dose inferred, filed as 0.5)
# [18] = at 50.0 µM (retest, dose inferred, filed as 5.0)
structure (smiles),measurement,setting,value
COP(=O)(OC)/C(=C\C1=CN(C(c2ccccc2)(c2ccccc2)c2ccccc2)CN1)NC=O,growth inhibition,[1]; at 1.2 µM,-12%
same,growth inhibition,[1]; at 3.7 µM,-15%
same,growth inhibition,[1]; at 11.0 µM,-11%
same,growth inhibition,[1]; at 33.0 µM,59%
same,growth inhibition,[1]; at 100.0 µM,96% (active)
same,growth inhibition,[2]; at 1.2 µM,12%
same,growth inhibition,[2]; at 3.7 µM,3%
same,growth inhibition,[2]; at 11.0 µM,5%
same,growth inhibition,[2]; at 33.0 µM,54%
same,growth inhibition,[2]; at 100.0 µM,96% (active)
same,growth inhibition,[3]; at 1.2 µM,2%
same,growth inhibition,[3]; at 3.7 µM,10%
same,growth inhibition,[3]; at 11.0 µM,73% (active)
same,growth inhibition,[3]; at 33.0 µM,96% (active)
same,growth inhibition,[3]; at 100.0 µM,97% (active)
same,growth inhibition,[4]; at 1.2 µM,6%
same,growth inhibition,[4]; at 3.7 µM,-3%
same,growth inhibition,[4]; at 11.0 µM,11%
same,growth inhibition,[4]; at 33.0 µM,67%
same,growth inhibition,[4]; at 100.0 µM,96% (active)
same,growth inhibition,[5]; at 1.2 µM,-14%
same,growth inhibition,[5]; at 3.7 µM,-32%
same,growth inhibition,[5]; [17],2%
same,growth inhibition,[5]; at 11.0 µM,-17%
same,growth inhibition,[5]; at 33.0 µM,73% (active)
same,growth inhibition,[5]; [18],-15%
same,growth inhibition,[5]; at 50.0 µM,98% (active)
same,growth inhibition,[5]; at 100.0 µM,96% (active)
same,growth inhibition,[6]; at 1.2 µM,34%
same,growth inhibition,[6]; at 3.7 µM,13%
same,growth inhibition,[6]; [17],-10%
same,growth inhibition,[6]; at 11.0 µM,30%
same,growth inhibition,[6]; at 33.0 µM,68%
same,growth inhibition,[6]; [18],-4%
same,growth inhibition,[6]; at 50.0 µM,98.3% (active)
same,growth inhibition,[6]; at 100.0 µM,97% (active)
same,growth inhibition,[7]; at 1.2 µM,4%
same,growth inhibition,[7]; at 3.7 µM,-1%
same,growth inhibition,[7]; at 11.0 µM,-5%
same,growth inhibition,[7]; at 33.0 µM,65%
same,growth inhibition,[7]; at 100.0 µM,96% (active)
same,growth inhibition,[8]; [17],-9%
same,growth inhibition,[8]; [18],0%
same,growth inhibition,[8]; at 50.0 µM,98.3% (active)
same,growth inhibition,[9]; at 1.2 µM,3%
same,growth inhibition,[9]; at 3.7 µM,8%
same,growth inhibition,[9]; at 11.0 µM,-8%
same,growth inhibition,[9]; at 33.0 µM,25%
same,growth inhibition,[9]; at 100.0 µM,95% (active)
same,growth inhibition,[10]; [17],3%
same,growth inhibition,[10]; [18],7%
same,growth inhibition,[10]; at 50.0 µM,95.2% (active)
same,growth inhibition,[11]; at 1.2 µM,-27%
same,growth inhibition,[11]; at 3.7 µM,-41%
same,growth inhibition,[11]; [17],-7%
same,growth inhibition,[11]; at 11.0 µM,-41%
same,growth inhibition,[11]; at 33.0 µM,33%
same,growth inhibition,[11]; [18],2%
same,growth inhibition,[11]; at 50.0 µM,96.2% (active)
same,growth inhibition,[11]; at 100.0 µM,94% (active)
same,growth inhibition,[12]; at 1.2 µM,-10%
same,growth inhibition,[12]; at 3.7 µM,-13%
same,growth inhibition,[12]; at 11.0 µM,-6%
same,growth inhibition,[12]; at 33.0 µM,34%
same,growth inhibition,[12]; at 100.0 µM,96% (active)
same,growth inhibition,[13]; at 1.2 µM,1%
same,growth inhibition,[13]; at 3.7 µM,-13%
same,growth inhibition,[13]; at 11.0 µM,-8%
same,growth inhibition,[13]; at 33.0 µM,71% (active)
same,growth inhibition,[13]; at 100.0 µM,96% (active)
same,growth inhibition,[14]; at 1.2 µM,13%
same,growth inhibition,[14]; at 3.7 µM,20%
same,growth inhibition,[14]; at 11.0 µM,12%
same,growth inhibition,[14]; at 33.0 µM,79% (active)
same,growth inhibition,[14]; at 100.0 µM,97% (active)
same,growth inhibition,[15]; [17],-22%
same,growth inhibition,[15]; [18],-8%
same,growth inhibition,[15]; at 50.0 µM,97% (active)
same,growth inhibition,[16]; at 1.2 µM,-7%
same,growth inhibition,[16]; at 3.7 µM,-18%
same,growth inhibition,[16]; at 11.0 µM,-13%
same,growth inhibition,[16]; at 33.0 µM,40%
same,growth inhibition,[16]; at 100.0 µM,95% (active)
CCN(CC)CCN1C(=O)c2cccc3cc(OC)cc(c23)C1=O,growth inhibition,[1]; at 1.2 µM,8%
same,growth inhibition,[1]; at 3.7 µM,48%
same,growth inhibition,[1]; at 11.0 µM,72% (active)
same,growth inhibition,[1]; at 33.0 µM,91% (active)
same,growth inhibition,[1]; at 100.0 µM,93% (active)
same,growth inhibition,[2]; at 1.2 µM,-5%
same,growth inhibition,[2]; at 3.7 µM,1%
same,growth inhibition,[2]; at 11.0 µM,-3%
same,growth inhibition,[2]; at 33.0 µM,-7%
same,growth inhibition,[2]; at 100.0 µM,-1%
same,growth inhibition,[3]; at 1.2 µM,9%
same,growth inhibition,[3]; at 3.7 µM,37%
same,growth inhibition,[3]; at 11.0 µM,60%
same,growth inhibition,[3]; at 33.0 µM,86% (active)
same,growth inhibition,[3]; at 100.0 µM,93% (active)
same,growth inhibition,[4]; at 1.2 µM,-10%
same,growth inhibition,[4]; at 3.7 µM,-12%
same,growth inhibition,[4]; at 11.0 µM,-10%
same,growth inhibition,[4]; at 33.0 µM,-4%
same,growth inhibition,[4]; at 100.0 µM,1%
same,growth inhibition,[5]; at 1.2 µM,4%
same,growth inhibition,[5]; at 3.7 µM,43%
same,growth inhibition,[5]; [17],31%
same,growth inhibition,[5]; at 11.0 µM,74% (active)
same,growth inhibition,[5]; at 33.0 µM,90% (active)
same,growth inhibition,[5]; [18],94% (active)
same,growth inhibition,[5]; at 50.0 µM,79.6% (active)
same,growth inhibition,[5]; at 100.0 µM,93% (active)
same,growth inhibition,[6]; at 1.2 µM,-10%
same,growth inhibition,[6]; at 3.7 µM,-3%
same,growth inhibition,[6]; [17],5%
same,growth inhibition,[6]; at 11.0 µM,-12%
same,growth inhibition,[6]; at 33.0 µM,-14%
same,growth inhibition,[6]; [18],19%
same,growth inhibition,[6]; at 50.0 µM,1.45%
same,growth inhibition,[6]; at 100.0 µM,16%
same,growth inhibition,[7]; at 1.2 µM,-10%
same,growth inhibition,[7]; at 3.7 µM,1%
same,growth inhibition,[7]; at 11.0 µM,-9%
same,growth inhibition,[7]; at 33.0 µM,-6%
same,growth inhibition,[7]; at 100.0 µM,3%
same,growth inhibition,[8]; [17],13%
same,growth inhibition,[8]; [18],27%
same,growth inhibition,[8]; at 50.0 µM,-4.05%
same,growth inhibition,[9]; at 1.2 µM,2%
same,growth inhibition,[9]; at 3.7 µM,-4%
same,growth inhibition,[9]; at 11.0 µM,5%
same,growth inhibition,[9]; at 33.0 µM,7%
same,growth inhibition,[9]; at 100.0 µM,24%
same,growth inhibition,[10]; [17],27%
same,growth inhibition,[10]; [18],18%
same,growth inhibition,[10]; at 50.0 µM,-3.8%
same,growth inhibition,[11]; at 1.2 µM,-9%
same,growth inhibition,[11]; at 3.7 µM,-3%
same,growth inhibition,[11]; [17],11%
same,growth inhibition,[11]; at 11.0 µM,-7%
same,growth inhibition,[11]; at 33.0 µM,1%
same,growth inhibition,[11]; [18],15%
same,growth inhibition,[11]; at 50.0 µM,-22.1%
same,growth inhibition,[11]; at 100.0 µM,11%

# — PubChem BioAssay (NCI)
